Rows were chosen to be rich in hits. Some 2.3% of all compounds tested hit in one or more screens of this group.
CHO-K1 Ca antag – M1 antagonist counterscreen hit in parental CHO-K1 cells; 0.6% of 360,000 active; AID 602250; inhibition, % at 3 µM; ATP-induced calcium, Fluo-8 fluorescence;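 active means inhibition above a per-plate cutoff, the plate's mean sample inhibition plus 3 SD, cut at about 24% in these data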;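 further: 0% = DMSO plus EC80 ATP and 100% = DMSO alone without ATP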
CHRM1 antagonist – human M1 muscarinic receptor antagonists, primary screen, CHO-K1 cells, Fluo-8 calcium fluorescence, 1536-well | Muscarinic acetylcholine receptor M1 (Homo sapiens), P11229 | CHO-K1 hM1, ACh EC80 antagonist | inhibition, % at 3 µM | 1.3% of 360,000 active;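 active means percent inhibition above its own plate's cutoff, namely the mean of that plate's compound wells plus 3 SD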;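 further: peak over basal fluorescence ratio during 140 s after agonist addition; 0% = ACh EC80 plus DMSO and 100% = DMSO alone without agonist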
Target sequence (P11229 whole entry, looked up): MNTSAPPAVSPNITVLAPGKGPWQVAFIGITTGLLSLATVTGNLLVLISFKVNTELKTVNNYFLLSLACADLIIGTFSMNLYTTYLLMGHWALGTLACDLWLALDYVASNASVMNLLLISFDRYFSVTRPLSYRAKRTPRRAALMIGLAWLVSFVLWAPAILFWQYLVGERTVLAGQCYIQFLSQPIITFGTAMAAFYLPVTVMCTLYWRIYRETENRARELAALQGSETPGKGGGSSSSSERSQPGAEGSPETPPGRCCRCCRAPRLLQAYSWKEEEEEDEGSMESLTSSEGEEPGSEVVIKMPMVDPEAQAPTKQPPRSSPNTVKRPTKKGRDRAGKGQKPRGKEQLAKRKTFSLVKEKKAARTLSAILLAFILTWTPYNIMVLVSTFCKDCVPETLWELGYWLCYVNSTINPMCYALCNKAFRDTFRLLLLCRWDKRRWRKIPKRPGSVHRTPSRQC
CHRM1 agonist – human M1 muscarinic receptor agonists, primary screen, Fluo-8 calcium fluorescence, CHO-K1 cells, HTS | Muscarinic acetylcholine receptor M1 (Homo sapiens), P11229 | activation, % at 3 µM | 0.33% of 360,000 active | AID 588814, 2011 | CHO-K1 hM1, agonist mode; 0% DMSO, 100% acetylcholine EC100;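 active means activation above the run's mean compound activation plus 3 SD, cut at about 16% in these data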;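 further: peak over basal fluorescence ratio within a 140 s kinetic read after compound addition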
M1 PAM – human M1 muscarinic receptor positive allosteric modulators, primary screen, CHO-K1 cells, Fluo-8 calcium fluorescence, 1536-well; Muscarinic acetylcholine receptor M1 (Homo sapiens), P11229; CHO-K1 hM1, ACh EC20; 0% = ACh EC20, 100% = maximal ACh; activation, % at 3 µM; 0.088% of 360,000 active; AID 588819, 2011; in the data active means activation above about 19%, passing the limit was not always enough
CHO-K1 Ca ag – counter-screen for M1 agonists: effect in parental CHO-K1 cells; activation, % at 3 µM; AID 602248, 2012; 0.48% of 360,000 active; Fluo-8 calcium fluorescence; scaled to maximal ATP response, vehicle zero; in the data active means activation above about 15%;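 further: untransfected CHO-K1 host cells lacking M1 receptor as counterscreen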
CHO-K1 Ca PAM – nonselective calcium activators in parental CHO-K1 cells, primary screen, counter-screen for M1 PAM project, cell-based, Fluo-8 calcium fluorescence, full deck, 1536-well. ATP EC20; 0% at ATP EC20, 100% at ATP max. activation, % at 3 µM. 0.02% of 360,000 active. AID 602247, 2012;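 active means activation above the run cutoff, the mean activation of all test compounds plus 3 SD, cut at about 40% in these data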;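 further: peak over basal fluorescence ratio in a 140 s read after ATP addition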
Active calls of the source: *.

Clc1ccc(C(c2ccccc2)N2CCN(c3ccccn3)CC2)cc1 (centres undefined) was read as CHO-K1 Ca antag 4, CHRM1 antagonist 9, CHRM1 agonist -4, M1 PAM -6, CHO-K1 Ca ag 5 and CHO-K1 Ca PAM -1.
`O=C(c1ccc(F)cc1)C1CCN(Cc2ccccc2)CC1` gave CHO-K1 Ca antag 7, CHRM1 antagonist 14, CHRM1 agonist -5, M1 PAM -8, CHO-K1 Ca ag 16* and CHO-K1 Ca PAM 4.
For CCSc1nnc(NC(=O)NC(C)(C(F)(F)F)C(F)(F)F)s1 the results were CHO-K1 Ca antag 5, CHRM1 antagonist 4, CHRM1 agonist -5, M1 PAM -1, CHO-K1 Ca ag 9 and CHO-K1 Ca PAM 16.
`Cc1ccc(S(=O)(=O)N2CCN(C(=O)COC(=O)c3ccc(O)cc3)CC2)c(C)c1` gave CHO-K1 Ca antag 27*, CHRM1 antagonist 30*, CHRM1 agonist 0, M1 PAM -12, CHO-K1 Ca ag 1 and CHO-K1 Ca PAM -20.
Screening CC(=O)c1ccc(OCc2cc(C(=O)N3CCCCC3c3cccnc3)no2)cc1 (centres undefined) returned CHO-K1 Ca antag -1, CHRM1 antagonist 4, CHRM1 agonist 5, M1 PAM -5, CHO-K1 Ca ag 16* and CHO-K1 Ca PAM -5.
For CC1CC(C)CN(C(=O)C2CCN(S(=O)(=O)c3cccc4cccnc34)CC2)C1 (centres undefined) the results were CHO-K1 Ca antag 13, CHRM1 antagonist 15, CHRM1 agonist 0, M1 PAM -10, CHO-K1 Ca ag 4 and CHO-K1 Ca PAM -21.
CCN(CC)c1ccc(/C=C(/C#N)C(=O)NCc2ccccc2)o1 was read as CHO-K1 Ca antag 12, CHRM1 antagonist 9, CHRM1 agonist 16*, M1 PAM -2, CHO-K1 Ca ag 27* and CHO-K1 Ca PAM 2.
CC(C)(C)[C@]1(O)CCN2C[C@H]3c4ccccc4CCc4cccc(c43)[C@@H]2C1 was read as CHO-K1 Ca antag -18, CHRM1 antagonist -32, CHRM1 agonist 1, M1 PAM 4, CHO-K1 Ca ag 2 and CHO-K1 Ca PAM 41*.
For Cc1ccc(OCc2cn3cccnc3n2)cc1 the results were CHO-K1 Ca antag 67*, CHRM1 antagonist 0, CHRM1 agonist -5, M1 PAM 1, CHO-K1 Ca ag 95* and CHO-K1 Ca PAM -4.
Screening CCOC(=O)C(=O)C1=C(N2CCOCC2)/C(=C\c2cccc([N+](=O)[O-])c2)CC1 returned CHO-K1 Ca antag -7, CHRM1 antagonist -9, CHRM1 agonist -4, M1 PAM 2, CHO-K1 Ca ag 0 and CHO-K1 Ca PAM 14.
For CCOC(=O)CN1C(=O)CN(c2ccc(C)cc2)C1=O the results were CHO-K1 Ca antag -8, CHRM1 antagonist -9, CHRM1 agonist -9, M1 PAM 5, CHO-K1 Ca ag 1 and CHO-K1 Ca PAM 19.
For CCOC(=O)C1=C(O)CSC1=Nc1ccc(Cl)cc1 the results were CHO-K1 Ca antag 27*, CHRM1 antagonist 2, CHRM1 agonist -2, M1 PAM 9, CHO-K1 Ca ag -1 and CHO-K1 Ca PAM -6.
Cc1ccc(CNC(=O)COC(=O)c2cccc(S(=O)(=O)N3CCCCC3)c2)cc1 was read as CHO-K1 Ca antag -23, CHRM1 antagonist 0, CHRM1 agonist -2, M1 PAM -3, CHO-K1 Ca ag 6 and CHO-K1 Ca PAM 1.
For CCN(CC)S(=O)(=O)c1ccc(N2CCN(c3ccccc3OC)CC2)c(N)c1 the results were CHO-K1 Ca antag 17, CHRM1 antagonist 34*, CHRM1 agonist 1, M1 PAM -18, CHO-K1 Ca ag 12 and CHO-K1 Ca PAM -21.
`COc1ccc(NC(=O)CN2CCN(c3nc(-c4ccc(F)cc4)cs3)CC2)c(OC)c1` gave CHO-K1 Ca antag -26, CHRM1 antagonist -7, CHRM1 agonist -5, M1 PAM 8, CHO-K1 Ca ag 0 and CHO-K1 Ca PAM 53*.
